Data on 7 molecules can be found in ChEMBL document CHEMBL2218924, “A broad activity screen in support of a chemogenomic map for kinase signalling research and drug discovery” (Biochem J, 2013).

For assay [1], the target named is T1, Serine/threonine-protein kinase haspin (Homo sapiens) (UniProt Q8TF76).
T1 sequence (whole entry): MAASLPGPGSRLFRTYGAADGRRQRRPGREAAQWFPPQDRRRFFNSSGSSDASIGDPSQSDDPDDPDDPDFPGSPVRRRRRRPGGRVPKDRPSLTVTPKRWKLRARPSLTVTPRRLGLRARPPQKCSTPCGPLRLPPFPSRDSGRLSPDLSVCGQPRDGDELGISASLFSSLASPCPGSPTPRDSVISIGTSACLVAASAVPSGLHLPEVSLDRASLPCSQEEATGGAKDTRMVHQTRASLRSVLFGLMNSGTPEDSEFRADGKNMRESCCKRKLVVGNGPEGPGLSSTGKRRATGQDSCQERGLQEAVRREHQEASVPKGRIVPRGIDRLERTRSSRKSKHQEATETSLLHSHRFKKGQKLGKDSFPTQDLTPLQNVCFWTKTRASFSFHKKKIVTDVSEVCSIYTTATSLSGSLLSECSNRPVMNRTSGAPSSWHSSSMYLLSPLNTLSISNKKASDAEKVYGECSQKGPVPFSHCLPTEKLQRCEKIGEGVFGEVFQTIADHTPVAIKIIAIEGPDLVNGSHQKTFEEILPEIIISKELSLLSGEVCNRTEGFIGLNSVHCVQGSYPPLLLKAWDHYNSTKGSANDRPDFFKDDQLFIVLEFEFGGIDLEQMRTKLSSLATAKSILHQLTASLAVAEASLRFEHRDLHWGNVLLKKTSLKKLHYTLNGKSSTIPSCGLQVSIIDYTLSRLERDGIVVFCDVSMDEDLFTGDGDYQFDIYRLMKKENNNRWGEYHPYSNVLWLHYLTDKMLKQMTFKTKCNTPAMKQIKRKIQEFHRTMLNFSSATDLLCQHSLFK
The conditions noted are these: at 1 µM.

Assay [2] concerns the target Tyrosine-protein kinase HCK (Homo sapiens) (UniProt P08631). The conditions noted are these: at 1 µM.
The target is the same in assay [3]. The conditions noted are these: at 10 µM.
For assay [4] the target is unchanged. The conditions noted are these: at 1 µM. This is another data set of the same source.
For assay [5] the target is unchanged. The conditions noted are these: at 10 µM. This is another data set of the same source.
Assay [6] concerns the target Insulin-like growth factor 1 receptor (Homo sapiens) (UniProt P08069). The conditions noted are these: at 1 µM.
For assay [7], the target named is Protein kinase C eta type (Homo sapiens) (UniProt P24723). The conditions noted are these: at 1 µM.
Chain of Protein kinase C eta type (Homo sapiens) (P24723 whole entry): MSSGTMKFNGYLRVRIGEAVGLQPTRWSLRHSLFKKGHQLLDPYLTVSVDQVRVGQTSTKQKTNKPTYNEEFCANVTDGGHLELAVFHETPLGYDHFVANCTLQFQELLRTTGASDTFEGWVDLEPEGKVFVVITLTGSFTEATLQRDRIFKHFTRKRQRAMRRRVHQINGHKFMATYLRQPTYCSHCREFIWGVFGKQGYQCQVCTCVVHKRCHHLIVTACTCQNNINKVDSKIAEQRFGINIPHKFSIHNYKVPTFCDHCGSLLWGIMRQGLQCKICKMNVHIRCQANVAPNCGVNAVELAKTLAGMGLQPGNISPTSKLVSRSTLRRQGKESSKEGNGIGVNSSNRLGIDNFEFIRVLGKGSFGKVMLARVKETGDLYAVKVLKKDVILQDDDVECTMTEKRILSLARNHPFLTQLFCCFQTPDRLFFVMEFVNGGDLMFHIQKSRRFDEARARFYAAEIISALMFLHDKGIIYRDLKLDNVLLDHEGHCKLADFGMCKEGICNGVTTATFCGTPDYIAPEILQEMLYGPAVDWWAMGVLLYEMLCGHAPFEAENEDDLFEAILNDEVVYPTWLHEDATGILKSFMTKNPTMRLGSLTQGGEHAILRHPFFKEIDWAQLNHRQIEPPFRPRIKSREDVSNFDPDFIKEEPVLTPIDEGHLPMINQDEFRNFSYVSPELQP
Assay [8] has the same target. The conditions noted are these: at 10 µM.
Assay [9] addresses Protein kinase C theta type (Homo sapiens) (UniProt Q04759). The conditions noted are these: at 1 µM.
Assay [10] has the same target. The conditions noted are these: at 10 µM.
Assay [11] deals with T2, Protein kinase C iota type (Homo sapiens) (UniProt P41743).
T2 sequence (whole entry): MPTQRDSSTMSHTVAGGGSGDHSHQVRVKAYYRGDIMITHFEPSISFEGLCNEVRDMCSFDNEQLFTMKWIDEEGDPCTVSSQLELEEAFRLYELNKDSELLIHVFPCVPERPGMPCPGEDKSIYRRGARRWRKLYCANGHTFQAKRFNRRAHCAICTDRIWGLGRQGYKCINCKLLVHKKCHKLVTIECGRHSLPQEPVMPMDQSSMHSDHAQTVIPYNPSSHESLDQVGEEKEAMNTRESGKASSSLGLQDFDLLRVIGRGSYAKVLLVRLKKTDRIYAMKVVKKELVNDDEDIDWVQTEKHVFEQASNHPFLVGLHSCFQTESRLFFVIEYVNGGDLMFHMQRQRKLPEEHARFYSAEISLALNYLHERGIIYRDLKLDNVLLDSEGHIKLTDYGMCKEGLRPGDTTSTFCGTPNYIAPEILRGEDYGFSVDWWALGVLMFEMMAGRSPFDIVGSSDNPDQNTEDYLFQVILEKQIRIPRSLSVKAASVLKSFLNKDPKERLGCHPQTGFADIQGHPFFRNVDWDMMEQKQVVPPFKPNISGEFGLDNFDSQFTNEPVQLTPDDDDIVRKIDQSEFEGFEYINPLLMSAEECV
The conditions noted are these: at 1 µM.

In assay [12] the target is T2, Protein kinase C iota type (Homo sapiens). The conditions noted are these: at 10 µM.
Assay [13] concerns the target T3, Serine/threonine-protein kinase D1 (Homo sapiens) (UniProt Q15139).
T3 sequence (whole entry): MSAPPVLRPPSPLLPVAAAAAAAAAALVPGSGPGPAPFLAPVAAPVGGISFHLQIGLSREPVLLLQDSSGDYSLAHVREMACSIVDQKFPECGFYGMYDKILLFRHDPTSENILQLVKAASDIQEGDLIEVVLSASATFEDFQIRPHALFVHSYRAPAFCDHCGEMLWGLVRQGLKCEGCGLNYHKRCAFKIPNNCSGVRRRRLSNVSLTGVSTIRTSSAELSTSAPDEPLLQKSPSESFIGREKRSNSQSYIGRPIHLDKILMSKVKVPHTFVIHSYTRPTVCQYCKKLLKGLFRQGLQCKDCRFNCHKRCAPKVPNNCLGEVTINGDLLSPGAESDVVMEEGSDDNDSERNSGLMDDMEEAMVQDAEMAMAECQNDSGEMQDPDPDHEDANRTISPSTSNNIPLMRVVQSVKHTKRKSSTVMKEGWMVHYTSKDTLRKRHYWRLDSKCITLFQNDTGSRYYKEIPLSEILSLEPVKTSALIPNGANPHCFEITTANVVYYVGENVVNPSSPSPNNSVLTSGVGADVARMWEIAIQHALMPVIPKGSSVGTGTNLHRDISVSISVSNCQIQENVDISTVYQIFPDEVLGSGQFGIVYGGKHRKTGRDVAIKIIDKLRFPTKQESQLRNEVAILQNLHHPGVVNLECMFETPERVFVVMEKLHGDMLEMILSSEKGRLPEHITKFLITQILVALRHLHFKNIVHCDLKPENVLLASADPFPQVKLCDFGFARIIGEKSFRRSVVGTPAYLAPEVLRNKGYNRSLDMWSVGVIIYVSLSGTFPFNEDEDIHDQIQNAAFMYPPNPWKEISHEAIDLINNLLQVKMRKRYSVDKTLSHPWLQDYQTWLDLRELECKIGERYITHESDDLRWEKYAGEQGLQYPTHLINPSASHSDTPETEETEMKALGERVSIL
The conditions noted are these: at 1 µM.

Assay [14] concerns the target T3, Serine/threonine-protein kinase D1 (Homo sapiens). The conditions noted are these: at 10 µM.
In assay [15] the target is T4, Serine/threonine-protein kinase D2 (Homo sapiens) (UniProt Q9BZL6).
T4 sequence (whole entry): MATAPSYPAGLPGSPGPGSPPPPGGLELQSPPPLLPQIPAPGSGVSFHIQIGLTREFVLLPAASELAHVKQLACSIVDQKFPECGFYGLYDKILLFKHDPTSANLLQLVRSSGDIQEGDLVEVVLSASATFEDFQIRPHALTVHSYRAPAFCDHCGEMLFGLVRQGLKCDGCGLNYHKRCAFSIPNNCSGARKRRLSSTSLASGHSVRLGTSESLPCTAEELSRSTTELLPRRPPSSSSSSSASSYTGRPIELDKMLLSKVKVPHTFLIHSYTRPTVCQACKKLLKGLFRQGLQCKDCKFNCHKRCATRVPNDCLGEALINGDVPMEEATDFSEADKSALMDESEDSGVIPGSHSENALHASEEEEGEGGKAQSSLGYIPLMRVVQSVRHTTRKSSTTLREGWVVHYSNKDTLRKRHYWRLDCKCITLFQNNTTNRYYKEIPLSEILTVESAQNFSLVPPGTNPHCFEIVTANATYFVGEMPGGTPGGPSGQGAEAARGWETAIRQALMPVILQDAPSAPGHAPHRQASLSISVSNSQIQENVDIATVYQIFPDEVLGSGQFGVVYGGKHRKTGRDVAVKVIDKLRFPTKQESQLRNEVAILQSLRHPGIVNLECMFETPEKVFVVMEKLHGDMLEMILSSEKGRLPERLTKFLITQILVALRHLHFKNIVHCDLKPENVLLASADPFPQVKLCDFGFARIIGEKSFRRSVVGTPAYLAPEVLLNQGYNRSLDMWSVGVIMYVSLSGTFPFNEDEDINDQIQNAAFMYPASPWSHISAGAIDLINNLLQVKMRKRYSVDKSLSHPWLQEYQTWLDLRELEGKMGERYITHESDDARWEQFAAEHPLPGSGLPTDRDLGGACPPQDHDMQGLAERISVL
The conditions noted are these: at 1 µM.

Assay [16] deals with T4, Serine/threonine-protein kinase D2 (Homo sapiens). The conditions noted are these: at 10 µM.
Assay [17] addresses T5, Protein kinase C zeta type (Homo sapiens) (UniProt Q05513).
T5 sequence (whole entry): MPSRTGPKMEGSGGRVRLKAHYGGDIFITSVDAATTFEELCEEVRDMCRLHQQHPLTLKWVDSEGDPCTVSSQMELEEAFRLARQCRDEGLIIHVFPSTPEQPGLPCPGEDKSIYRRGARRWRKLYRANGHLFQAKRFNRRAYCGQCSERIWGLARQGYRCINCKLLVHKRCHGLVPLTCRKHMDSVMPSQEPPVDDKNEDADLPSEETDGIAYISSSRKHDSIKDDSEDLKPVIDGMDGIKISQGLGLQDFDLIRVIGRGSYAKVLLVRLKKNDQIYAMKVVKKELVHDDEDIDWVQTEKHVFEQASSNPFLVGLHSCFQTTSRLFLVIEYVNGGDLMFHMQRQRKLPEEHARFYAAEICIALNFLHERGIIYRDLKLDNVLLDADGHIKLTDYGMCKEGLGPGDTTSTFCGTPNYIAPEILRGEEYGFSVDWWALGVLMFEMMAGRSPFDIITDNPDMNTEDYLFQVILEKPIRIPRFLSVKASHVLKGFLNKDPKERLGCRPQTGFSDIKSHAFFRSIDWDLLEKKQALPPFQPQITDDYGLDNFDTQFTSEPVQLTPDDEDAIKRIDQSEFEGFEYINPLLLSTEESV
The conditions noted are these: at 10 µM.

Assay [18] addresses T1, Serine/threonine-protein kinase haspin (Homo sapiens). The conditions noted are these: at 10 µM.
The target in assay [19] is Insulin-like growth factor 1 receptor (Homo sapiens) (UniProt P08069). The conditions noted are these: at 10 µM.
Chain of Insulin-like growth factor 1 receptor (Homo sapiens) (P08069 31-736 limits assumed): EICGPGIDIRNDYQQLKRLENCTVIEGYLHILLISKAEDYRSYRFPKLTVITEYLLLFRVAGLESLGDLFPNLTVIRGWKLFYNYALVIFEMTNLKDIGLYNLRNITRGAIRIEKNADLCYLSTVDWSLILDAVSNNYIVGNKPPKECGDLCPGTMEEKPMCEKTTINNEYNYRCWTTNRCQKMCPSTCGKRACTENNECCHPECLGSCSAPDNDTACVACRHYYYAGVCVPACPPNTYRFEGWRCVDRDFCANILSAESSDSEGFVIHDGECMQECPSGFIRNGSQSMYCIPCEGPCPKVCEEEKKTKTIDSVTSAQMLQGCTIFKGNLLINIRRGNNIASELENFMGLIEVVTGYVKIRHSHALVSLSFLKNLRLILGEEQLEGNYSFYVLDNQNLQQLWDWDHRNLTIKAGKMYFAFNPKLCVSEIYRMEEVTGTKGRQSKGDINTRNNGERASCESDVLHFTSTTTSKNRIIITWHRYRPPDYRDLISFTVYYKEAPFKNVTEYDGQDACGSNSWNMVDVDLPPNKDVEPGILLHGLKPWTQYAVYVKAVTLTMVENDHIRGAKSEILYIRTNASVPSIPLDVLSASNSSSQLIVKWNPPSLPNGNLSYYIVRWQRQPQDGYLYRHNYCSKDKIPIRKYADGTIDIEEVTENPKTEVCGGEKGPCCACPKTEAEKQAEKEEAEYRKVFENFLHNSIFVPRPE
Chain of Insulin-like growth factor 1 receptor (Homo sapiens) (P08069 741-1367 limits assumed): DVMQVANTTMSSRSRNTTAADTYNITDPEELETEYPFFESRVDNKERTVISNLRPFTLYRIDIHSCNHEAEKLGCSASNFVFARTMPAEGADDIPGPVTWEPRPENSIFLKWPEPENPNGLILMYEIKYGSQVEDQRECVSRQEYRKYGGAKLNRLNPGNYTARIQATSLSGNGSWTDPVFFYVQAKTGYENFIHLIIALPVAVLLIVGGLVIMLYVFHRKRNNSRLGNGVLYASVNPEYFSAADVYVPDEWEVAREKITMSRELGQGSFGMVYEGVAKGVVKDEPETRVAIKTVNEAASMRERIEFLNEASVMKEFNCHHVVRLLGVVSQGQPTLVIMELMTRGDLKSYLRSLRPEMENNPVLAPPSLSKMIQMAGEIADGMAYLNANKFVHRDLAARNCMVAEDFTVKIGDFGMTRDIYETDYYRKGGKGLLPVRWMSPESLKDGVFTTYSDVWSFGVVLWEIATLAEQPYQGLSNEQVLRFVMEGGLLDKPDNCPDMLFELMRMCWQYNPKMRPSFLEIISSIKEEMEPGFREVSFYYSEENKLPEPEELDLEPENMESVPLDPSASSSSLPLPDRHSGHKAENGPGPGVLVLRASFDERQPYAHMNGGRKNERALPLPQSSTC

Chain of Protein kinase C theta type (Homo sapiens) (Q04759 whole entry, looked up): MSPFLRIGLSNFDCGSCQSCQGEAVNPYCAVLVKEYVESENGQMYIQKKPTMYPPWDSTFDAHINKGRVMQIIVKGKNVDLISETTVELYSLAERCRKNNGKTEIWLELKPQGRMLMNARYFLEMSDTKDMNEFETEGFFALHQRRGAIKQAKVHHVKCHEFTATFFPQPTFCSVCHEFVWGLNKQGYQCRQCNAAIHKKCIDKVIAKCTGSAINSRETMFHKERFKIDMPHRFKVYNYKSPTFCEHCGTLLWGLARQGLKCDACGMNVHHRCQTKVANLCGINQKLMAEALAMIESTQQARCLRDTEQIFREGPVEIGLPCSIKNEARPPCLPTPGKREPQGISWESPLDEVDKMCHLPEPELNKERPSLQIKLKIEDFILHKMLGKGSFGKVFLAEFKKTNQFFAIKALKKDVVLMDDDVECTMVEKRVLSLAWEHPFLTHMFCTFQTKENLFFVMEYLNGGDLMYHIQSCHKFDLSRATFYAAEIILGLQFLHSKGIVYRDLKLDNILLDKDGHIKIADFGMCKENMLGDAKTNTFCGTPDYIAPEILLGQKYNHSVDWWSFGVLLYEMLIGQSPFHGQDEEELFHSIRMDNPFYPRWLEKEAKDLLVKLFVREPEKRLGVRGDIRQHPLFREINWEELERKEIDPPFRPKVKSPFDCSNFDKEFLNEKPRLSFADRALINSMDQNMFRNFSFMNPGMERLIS
Chain of Tyrosine-protein kinase HCK (Homo sapiens) (P08631 2-526 limits assumed): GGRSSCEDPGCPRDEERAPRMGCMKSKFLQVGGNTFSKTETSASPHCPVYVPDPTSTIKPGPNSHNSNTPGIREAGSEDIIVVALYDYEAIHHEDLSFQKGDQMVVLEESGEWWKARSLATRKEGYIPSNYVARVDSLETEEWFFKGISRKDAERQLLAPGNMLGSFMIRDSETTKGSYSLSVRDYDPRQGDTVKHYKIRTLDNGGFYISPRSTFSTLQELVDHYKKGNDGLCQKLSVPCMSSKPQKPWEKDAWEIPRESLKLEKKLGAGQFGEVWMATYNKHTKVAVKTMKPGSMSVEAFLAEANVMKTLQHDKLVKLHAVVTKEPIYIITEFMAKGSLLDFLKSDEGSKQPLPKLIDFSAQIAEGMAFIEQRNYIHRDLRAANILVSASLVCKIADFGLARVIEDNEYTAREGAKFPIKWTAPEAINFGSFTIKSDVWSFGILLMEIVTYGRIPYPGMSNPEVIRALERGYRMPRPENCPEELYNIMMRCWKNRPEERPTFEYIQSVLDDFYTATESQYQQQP

On to `Cn1sc(=O)n(Cc2ccccc2)c1=O`, for which the residual activity in [1] worked out at 77%; in assay [2] it was 75%; in [3], 64%; in [4], 89%; in assay [5], 90%; in assay [6], 93%. Besides, the residual activity was 79% in [7]; 17% in assay [8]; 89% in [9]; 85% in [10]; 87% (inactive) in assay [11]; 19% in assay [12]. Further, the residual activity in assay [13] was 90%; in assay [14] it was 64%; in assay [15], 99%; in assay [16] it was 93%.

With `COc1cc2ncnc(Nc3cccc(Cl)c3)c2cc1OC`, the residual activity in [2] came out at 48%; in [3], 13%; in assay [4], 40%; in assay [5], 4%; in [6], 111%; in [17] it was 110%. The residual activity in [7] worked out at 110%; in assay [8] it was 108%; in assay [9], 105%; in assay [10], 101%; in assay [13], 110%; in [14], 73%.

Take `CSc1nc(-c2ccc(F)cc2)c(-c2ccnc(NC(C)c3ccccc3)c2)[nH]1` (centres undefined): the residual activity was determined as 85% in [2]; 51% in assay [3]; 102% in assay [4]; 86% in assay [5]; 87% in [7]; 73% in [8]. Besides, the residual activity in assay [9] was found to be 101%; in [10], 72%; in assay [12], 99%; in [13], 97%; in assay [14], 44%; in assay [16], 94%.

As to `NC(=O)c1ccc(-c2nc(-c3ccc4c(c3)OCCO4)c(-c3ccccn3)[nH]2)cc1`, the residual activity in assay [1] stood at 95%; in assay [18], 82%; in [2], 68%; in assay [3] it was 66%; in assay [19] it was 137%; in assay [7], 94%. Moreover, the residual activity in [8] is 88%; in [13] it was 87%; in [14] it was 62%; in assay [15], 98%; in assay [16], 87%.

Turning to `Fc1ccc(-c2nc3n(c2-c2ccncc2)CCS3)cc1`, the residual activity in [18] worked out at 96%; in assay [2], 95%; in assay [3] it was 94%; in assay [14], 48%; in [16] it was 89%.

In the case of `COc1ccc(CNC(=O)Nc2ncc([N+](=O)[O-])s2)cc1`, the residual activity in assay [2] stood at 13%; in [3], 12%; in [4] it was 52%; in [5] it was 54%; in assay [19], 123%; in assay [17], 105%. For the same molecule, the figures for the residual activity in assay [11] and in assay [12] were 110% (inactive) and 110%, respectively.

For the molecule `O=c1c(-c2ccc(F)cc2)c(-c2ccncc2)[nH]n1-c1ccc(Cl)cc1`, the residual activity came out at 75% in assay [18]; 61% in assay [3]; 81% in [5]; 73% in assay [19]; 72% in assay [8]; 71% in assay [10]. For the same molecule, the residual activity in [12] was found to be 100%; in assay [13], 99%; in [14], 37%; in [16] it was 73%.
